Experimental data published in PubChem BioAssay (EPA / NIEHS).
Activity calls are given as the source filed them. How the source made its calls: active means hit-call score of the fitted dose curve at least 0.9, where 1 is the maximum; inactive means score below 0.9.

Experiment: BSK_BE3C_SRB: Viability Assessment in the BioMAP Diversity Plus: BE3C Assay (AID 2283028);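 on AC50: fitted both ways so AC50 may mark signal gain or loss versus DMSO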
Details: primary human bronchial epithelial cells
Protocol: BSK_BE3C is a cell-based, multiplexed-readout assay that uses bronchial epithelial cell, a human lung primary cell, with measurements taken at 24 hours after chemical dosing in a 96-well plate.BSK_BE3C_SRB is an assay component measured in the BSK_BE3C assay. It measures 0.1% sulforhodamine related to cell death using Sulforhodamine staining technology.Data from the assay component BSK_BE3C_SRB was analyzed into 1 assay endpoint. This assay endpoint, BSK_BE3C_SRB, was analyzed with bidirectional fitting relative to DMSO as the negative control and baseline of activity. Using a type of viability reporter, gain or loss-of-signal activity can be used to understand changes in the signaling. Furthermore, this assay endpoint can be referred to as a primary readout, because this assay has produced multiple assay endpoints where this one serves a signaling function. To generalize the intended target to other relatable targets, this assay endpoint is annotated to the cell morphology intended target family, where the subfamily is cell conformation.
The levels of cell surface (or secreted, indicated by the prefix "s") biomarker endpoints were measured by ELISA. Overt cytotoxicity to cells in confluent adherent cultures (all systems other than the BT system) was assessed by measuring total protein levels using sulforhodamine B (SRB) staining in parallel cultures at the time of biomarker measurements, indicated as SRB endpoints. For proliferation assays for adherent cell types, individual cell types are cultured at sub-confluence and relative cell numbers quantified by SRB staining at time points optimized for each system (48 h: 3C and CASM3C systems; 72 h: BT and HDF3CGF systems; 96 h: SAg system). SRB was performed by staining cells with 0.1% SRB after fixation with 10% TCA and reading wells at 560 nm.Viability and proliferation of PBMC (T cells) was quantified by Alamar Blue reduction for the SAg and BT systems. For PBMC viability (referred to as PBMC Cytotoxicity within the assay endpoint names), cells were plated (75,000/well in a 96-well plate) and then chemical samples added for 1 h before addition of activators, SEB and TSST-1 (20 ng/mL final concentration each). Cells were incubated for 90 h. Then, Alamar Blue (20 uL/well) (Invitrogen, Cat DAL1100) was added for 6 h, and the plates were read with a fluorescence microplate reader at 546/580 nm (excitation/emission). For PBMC proliferation, cells were plated and activated as above but incubated for only 16 h prior to addition of Alamar Blue. Plates were read after 6 h.

SMILES | outcome | AC50
CCN(CC)c1nc(C)cc(OP(=S)(OC)OC)n1 | inactive | 
CCOC(=O)C(C)OC(=O)c1cc(Oc2ccc(C(F)(F)F)cc2Cl)ccc1[N+](=O)[O-] (stereo not given) | inactive | 
Cc1nc(N(C)C)nc(OC(=O)N(C)C)c1C | inactive | 
O=C(Nc1ccccc1-c1ccc(Cl)cc1)c1cccnc1Cl | inactive | 
Nc1c(Cl)c(F)nc(OCC(=O)O)c1Cl | inactive | 
COc1ccc(-c2ccccc2)cc1NNC(=O)OC(C)C | inactive | 
CNC(=O)Oc1cccc2ccccc12 | inactive | 
COP(=S)(OC)Oc1ccc([N+](=O)[O-])c(C)c1 | inactive | 
CC1(C)C(C(=O)OC(C#N)c2cccc(Oc3ccccc3)c2)C1(C)C (stereo not given) |  | 6.87 µM (active)
COP(=O)(OC)O/C(C)=C/C(=O)N(C)C | inactive | 
CCSC(=O)N1CCCCCC1 | inactive | 
CC(C)(C)C(=O)C(Oc1ccc(Cl)cc1)n1cncn1 (stereo not given) | inactive | 
COCc1cnc(C2=NC(C)(C(C)C)C(=O)N2)c(C(=O)O)c1 (stereo not given) | inactive | 
CN/C(=N\[N+](=O)[O-])NCc1cnc(Cl)s1 | inactive | 
CS(=O)(=O)c1cc(C(F)(F)F)ccc1C(=O)c1cnoc1C1CC1 | inactive | 
COc1cc(OC)nc(NC(=O)NS(=O)(=O)c2ncccc2OCC(F)(F)F)n1 | inactive | 
CC1(C)CON(Cc2ccccc2Cl)C1=O | inactive | 
CCCCOCN(C(=O)CCl)c1c(CC)cccc1CC |  | 31.1 µM (active)
CS(=O)(=O)c1ccc(C(=O)C2C(=O)CCCC2=O)c([N+](=O)[O-])c1 | inactive | 
CCC(C)n1c(=O)[nH]c(C)c(Br)c1=O (stereo not given) | inactive | 

SMILES | outcome | AC50
COC(=O)N(C(=O)N1CO[C@@]2(C(=O)OC)Cc3cc(Cl)ccc3C2=N1)c1ccc(OC(F)(F)F)cc1 |  | 5.81 µM (active)
COc1cc(Cl)c(OC)cc1Cl | inactive | 
CN=C=S | inactive | 
O=C1C2CC=CCC2C(=O)N1SC(Cl)(Cl)Cl (stereo not given) | inactive | 
CCOc1nc(F)cc2nc(S(=O)(=O)Nc3c(Cl)cccc3Cl)nn12 | inactive | 
CC(C)Nc1nc(Cl)nc(NC(C)C)n1 | inactive | 
Cc1c(COC(=O)[C@@H]2[C@H](/C=C(\Cl)C(F)(F)F)C2(C)C)cccc1-c1ccccc1 | inactive | 
CCNP(=S)(OC)O/C(C)=C/C(=O)OC(C)C (stereo not given) | inactive | 
COCC(C)N(C(=O)CCl)c1c(C)csc1C (stereo not given) | inactive | 
CCOP(=S)(OCC)Oc1nc(Cl)n(C(C)C)n1 | inactive | 
CCCCC(O)(Cn1cncn1)c1ccc(Cl)cc1Cl (stereo not given) | inactive | 
CC(C)N1C(=O)N(c2ccccc2)CSC1=NC(C)(C)C |  | 27.8 µM (active)
CO/N=C(/C1=NOCCO1)c1ccccc1Oc1ncnc(Oc2ccccc2Cl)c1F | inactive | 
C=C(C)CN(CC)c1c([N+](=O)[O-])cc(C(F)(F)F)cc1[N+](=O)[O-] | inactive | 
COC(=O)c1c(C(F)F)nc(C(F)(F)F)c(C2=NCCS2)c1CC(C)C | inactive | 
OC(c1ccc(Cl)cc1)(c1ccc(Cl)cc1)C(Cl)(Cl)Cl |  | 12.9 µM (active)
CSC(=O)c1c(C(F)F)nc(C(F)(F)F)c(C(=O)SC)c1CC(C)C |  | 16.8 µM (active)
CC(C)Oc1cccc(NC(=O)c2ccccc2C(F)(F)F)c1 | inactive | 
Clc1cccc(C(Cl)(Cl)Cl)n1 | inactive | 
CNC(=O)N(C)c1nnc(C(C)(C)C)s1 | inactive | 
